What is called AC50 is the concentration giving half of the maximal activity seen.

The source made the active and inactive calls. How the source made its calls: active means hit-call score of the fitted dose curve at least 0.9, where 1 is the maximum; inactive means score below 0.9.

Read-out in this assay: TIMP metallopeptidase inhibitor 1 (TIMP1), TIMP1 (gene 7076)
As to the kind of experiment: BSK_hDFCGF_TIMP1: BioMAP Diversity Plus: hDFCGF Assay for TIMP metallopeptidase inhibitor 1 (TIMP1) Biomarker Activity (AID 2283062). The conditions noted are these: primary human foreskin fibroblasts; actives raise or lower the signal. The procedure: BSK_hDFCGF is a cell-based, multiplexed-readout assay that uses foreskin fibroblast, a human skin primary cell, with measurements taken at 24 hours after chemical dosing in a 96-well plate.BSK_hDFCGF_TIMP1 is an assay component measured in the BSK_hDFCGF assay. It measures TIMP-1 antibody related to regulation of gene expression using ELISA technology.Data from the assay component BSK_hDFCGF_TIMP1 was analyzed into 1 assay endpoint. This assay endpoint, BSK_hDFCGF_TIMP1, was analyzed with bidirectional fitting relative to DMSO as the negative control and baseline of activity. Using a type of binding reporter, gain or loss-of-signal activity can be used to understand changes in the signaling as they relate to the gene TIMP1. Furthermore, this assay endpoint can be referred to as a primary readout, because this assay has produced multiple assay endpoints where this one serves a signaling function. To generalize the intended target to other relatable targets, this assay endpoint is annotated to the protease inhibitor intended target family, where the subfamily is metalloproteinase inhibitor.
The levels of cell surface (or secreted, indicated by the prefix "s") biomarker endpoints were measured by ELISA. Overt cytotoxicity to cells in confluent adherent cultures (all systems other than the BT system) was assessed by measuring total protein levels using sulforhodamine B (SRB) staining in parallel cultures at the time of biomarker measurements, indicated as SRB endpoints. For proliferation assays for adherent cell types, individual cell types are cultured at sub-confluence and relative cell numbers quantified by SRB staining at time points optimized for each system (48 h: 3C and CASM3C systems; 72 h: BT and HDF3CGF systems; 96 h: SAg system). SRB was performed by staining cells with 0.1% SRB after fixation with 10% TCA and reading wells at 560 nm.Viability and proliferation of PBMC (T cells) was quantified by Alamar Blue reduction for the SAg and BT systems. For PBMC viability (referred to as PBMC Cytotoxicity within the assay endpoint names), cells were plated (75,000/well in a 96-well plate) and then chemical samples added for 1 h before addition of activators, SEB and TSST-1 (20 ng/mL final concentration each). Cells were incubated for 90 h. Then, Alamar Blue (20 uL/well) (Invitrogen, Cat DAL1100) was added for 6 h, and the plates were read with a fluorescence microplate reader at 546/580 nm (excitation/emission). For PBMC proliferation, cells were plated and activated as above but incubated for only 16 h prior to addition of Alamar Blue. Plates were read after 6 h.
On to `NC(=O)N(O)[C@@H]1COc2cc(OCc3ccccc3)ccc21`, for which the result was inactive.

Regarding `CCCCCOC(C)=O`, the outcome was inactive.

On to `CCc1ccc(O)c(C(C)(C)C)c1`, for which the half-maximal activity concentration (AC50) was 31.1 µM (active).

For `O=S(=O)(O)c1ccc(N=Nc2c(O)ccc3cc(S(=O)(=O)O)ccc23)cc1`, the result was inactive.

Take `FC(F)C(F)(F)COCC1CO1` (stereo not given): the result was inactive.

Turning to `CC[C@H](C)C(=O)O[C@H]1C[C@H](O)C=C2C=C[C@H](C)[C@H](CC[C@@H](O)C[C@@H](O)CC(=O)O)[C@H]21`, the outcome was inactive.

As to `COc1cc2c(c(OC)c1OC)-c1ccc(OC)c(=O)cc1[C@@H](NC(C)=O)CC2`, the result was inactive.

Consider `CCCCCCCC/C=C\CCCCCCCC(=O)OC[C@@H](O)[C@H]1OC[C@H](O)[C@H]1O`, for which the result was inactive.

In the case of `NC(=O)N1c2ccccc2C=Cc2ccccc21`, the result was inactive.

Regarding `OC(Cn1cncn1)(Cn1cncn1)c1ccc(F)cc1F`, the result was inactive.

As for `COCc1nnc(-c2ccc[n+]([O-])c2)n1-c1c(Cl)c(Cl)cc2[nH]c(=O)c(=O)[nH]c12`, the outcome was inactive.

Consider `CCCCCCCCN(C)C`, for which the result was inactive.

As to `CCCCCCCCCCCCCCCCOS(=O)(=O)O`, the half-maximal activity concentration (AC50) was 18.2 µM (active).

With `Cc1ncc([C@@H](CCCCCCc2ccc3c(n2)NCCC3)CC(=O)O)cn1`, the result was inactive.

As to `Cc1cccc(O)c1C`, the outcome was inactive.

As to `C=CCc1cc(S(=O)(=O)c2ccc(O)c(CC=C)c2)ccc1O`, the half-maximal activity concentration (AC50) was 26.4 µM (active).

With `O=C1CN(N=Cc2ccc([N+](=O)[O-])o2)C(=O)N1`, the outcome was inactive.

Regarding `CCCCCCCC1CCC(=O)O1` (stereo not given), the result was inactive.

For `CC(C)C(=O)Nc1ccc([N+](=O)[O-])c(C(F)(F)F)c1`, the result was inactive.

In the case of `NNC(=O)c1ccncc1`, the result was inactive.

Turning to `O=S(=O)(O)CCC(F)(F)C(F)(F)C(F)(F)C(F)(F)C(F)(F)C(F)(F)F`, the outcome was inactive.

As to `OC(O)(C(F)C(O)(O)C(F)(F)F)C(F)(F)F`, the outcome was inactive.

With `OC[C@H]1O[C@@H]2O[C@H]3[C@H](O)[C@@H](O)[C@@H](O[C@H]4[C@H](O)[C@@H](O)[C@@H](O[C@H]5[C@H](O)[C@@H](O)[C@@H](O[C@H]6[C@H](O)[C@@H](O)[C@@H](O[C@H]7[C@H](O)[C@@H](O)[C@@H](O[C@H]1[C@H](O)[C@H]2O)O[C@@H]7CO)O[C@@H]6CO)O[C@@H]5CO)O[C@@H]4CO)O[C@@H]3CO`, the result was inactive.

For the compound `S=P(N1CC1)(N1CC1)N1CC1`, the result was inactive.

As to `Cn1cc[nH]c1=S`, the result was inactive.

Regarding `OCCOCCOCCO`, the result was inactive.

Regarding `OCc1ccccc1`, the outcome was inactive.

For `CCOc1ccc2[nH]cc(C(=O)NCc3ccccc3)c(=O)c2n1`, the outcome was inactive.

For `NC(N)=O`, the outcome was inactive.

On to `CC(C)CCCCCCOC(=O)C1CCCCC1C(=O)OCCCCCCC(C)C` (stereo not given), for which the outcome was inactive.

Turning to `FC(F)(F)C(F)(F)C(F)(F)C(F)(F)C(F)(F)C(F)(F)I`, the result was inactive.

For the compound `OCC(CO)(CO)CO`, the outcome was inactive.

Turning to `CC(C)CC(C)O` (stereo not given), the outcome was inactive.

As to `O=C(NO)C1(NS(=O)(=O)c2ccc(Oc3ccc(F)cc3)cc2)CCOCC1`, the outcome was inactive.

Consider `C=CN1CCCC1=O`, for which the result was inactive.

In the case of `c1ccc2c(c1)-c1cccc3c1c-2cc1ccccc13`, the outcome was inactive.

Consider `CCCCCCCCCCCCCCO`, for which the result was inactive.

On to `OCCNCCO`, for which the result was inactive.

In the case of `O=C(O)[C@H](O)[C@@H](O)C(=O)O`, the outcome was inactive.

For the compound `CCCC(CCC)C(=O)O`, the outcome was inactive.

The values above are taken from PubChem BioAssay (EPA / NIEHS).
